From PubChem BioAssay (NCATS)
Values joined by “and” are separate entries in the source; they are usually repeats but may differ in a detail not shown here. Equal values may be shown once. Inconclusive results are not listed. Values without a mark were called inactive. Active and inactive are the calls of the source. The call rests on the fitted dose curve; in most records, active means well fitted inhibition curve with a large enough effect; inconclusive means small, poorly fitted or top-dose-only effect; inactive means no such curve, though single readings can be large or run the other way.

molecular target: Tyrosine-protein kinase Yes (Homo sapiens) (UniProt P07947); assay: qHTS for small molecule inhibitors of Yes1 kinase: Primary Screen (AID 686947); conditions: Yes1 kinase biochemical qHTS inhibition; series mostly up to 76.9 µM; activity change, negative = inhibition: at the top concentration; further: nearly all actives have a fitted effect of over 60% in size;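 on activity change, negative = inhibition: plate controls were DMSO with enzyme for no effect and no-enzyme DMSO wells for full effect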
How it was run: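 Yes1 (4 nM) preincubated 20 min with compound, then 60 min room-temperature reaction with 0.1 mM ATP and 0.3 mg/mL poly(E4Y) in pH 7.5 Tris, 10 mM MgCl2. ADP measured by ADP-Glo luminescence, normalised to enzyme/no-enzyme controls.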
Potency means the concentration at half of the fitted maximal effect.

Sequence of Tyrosine-protein kinase Yes (Homo sapiens) (P07947 whole entry, looked up): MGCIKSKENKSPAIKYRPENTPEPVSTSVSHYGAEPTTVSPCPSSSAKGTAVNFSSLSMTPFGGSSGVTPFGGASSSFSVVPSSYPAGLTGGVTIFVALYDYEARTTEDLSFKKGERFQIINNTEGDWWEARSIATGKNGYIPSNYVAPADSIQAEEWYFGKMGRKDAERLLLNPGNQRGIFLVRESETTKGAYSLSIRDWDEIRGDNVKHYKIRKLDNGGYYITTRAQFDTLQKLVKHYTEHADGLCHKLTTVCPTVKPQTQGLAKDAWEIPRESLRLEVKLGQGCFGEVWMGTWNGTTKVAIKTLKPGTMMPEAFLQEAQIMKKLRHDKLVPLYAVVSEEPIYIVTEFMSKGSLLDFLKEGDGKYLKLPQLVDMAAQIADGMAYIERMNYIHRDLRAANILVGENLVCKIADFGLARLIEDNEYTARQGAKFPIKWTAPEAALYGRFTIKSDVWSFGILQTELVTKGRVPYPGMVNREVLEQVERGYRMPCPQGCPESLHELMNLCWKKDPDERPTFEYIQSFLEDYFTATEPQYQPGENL

SMILES | Potency | activity change, negative = inhibition
Nc1nc(Cl)nc2c1ncn2[C@H]1C[C@H](O)[C@@H](CO)O1 | 79300 nM (active) | 
Cc1cccc(-c2[nH]ncc2-c2ccc3ncccc3n2)n1 | 2.92 µM (active) and 2.23 µM (active) | 
Cc1cccc(C#Cc2ccccc2)n1 |  | -1.8%
S=c1nc[nH]c2nc[nH]c12 |  | 2.83% [at 154 µM]
CC(C)C[C@H](NC(=O)[C@H](Cc1ccccc1)NC(=O)c1cnccn1)B(O)O |  | -2.48%
O=Nc1c(-c2c(O)[nH]c3cc(Br)ccc23)[nH]c2ccccc12 | 154 nM (active) | 
CCOC(=O)C1=C(O)C(=O)N(Cc2ccccc2)C1 |  | -15.2%
C[C@@H](N)C1CCC(C(=O)Nc2ccncc2)CC1 (stereo partly drawn) |  | -4.11%
CCN(CCO)CCCC(C)Nc1ccnc2cc(Cl)ccc12 (stereo not drawn) |  | 11.4%
O=C(NOCC1CC1)c1ccc(F)c(F)c1Nc1ccc(I)cc1Cl |  | 14.4%
Nc1cccc2c1CN(C1CCC(=O)NC1=O)C2=O (stereo not drawn) |  | -7.96% [at 154 µM]
NS(=O)(=O)c1cc(C(=O)O)c(NCc2ccco2)cc1Cl |  | 2.61%
CCN(CC)CCOc1ccc(Nc2ncc3cc(-c4c(Cl)cccc4Cl)c(=O)n(C)c3n2)cc1 | 0.00972 nM (active) | 
